Laboratory results as given in the supplement of paper PMC9135407.
Counter-ions that a name gives are not always drawn.

The compounds below were run on primary human hepatic stellate cells (donor 1) (assay: ACTA2 mRNA fold change vs DMSO (normalised to PSMB2); higher = more ACTA2 expression). Conditions: 48 h.
Description: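 Secondary qRT-PCR screen in primary human HSCs (donor 1), 384-well plates, with compounds dispensed in quadruplicate and incubated for 48 h. Cells-to-CT lysates were used for multiplexed TaqMan qPCR of ACTA2 or COL1A1 with PSMB2 as reference. Fold changes versus DMSO come from a linear model (Ct_gene ~ Ct_PSMB2 + plate + chemical). A hit is defined as COL1A1 and ACTA2 FC <0.5 (FDR <0.05) with PSMB2 between 0.2 and 2.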

With `C[C@]12CC[C@H](O)C[C@H]1CC[C@@H]1[C@@H]2CC[C@]2(C)[C@@H](C3=CC(=O)OC3)CC[C@]12O` [Digitoxigenin] (33.3333 µM) as the compound, how does the “ACTA2 mRNA fold change” value read?
Its value is 0.0171.

With `O=C1/C(=C/c2ccccc2)C[C@@]2(O)[C@H]3Cc4ccc(O)c5c4[C@@]2(CCN3CC2CC2)[C@H]1O5` [BNTX maleate] (33.3333 µM) as the compound, how does the “ACTA2 mRNA fold change” value read?
Its value is 0.275.

For `COc1ccc2c(c[n+](C)c3c4cc5c(cc4ccc23)OCO5)c1OC` (6.66667 µM), which “ACTA2 mRNA fold change” value is on record?
The value was 0.0494.

For `CN1[C@@H]2CC[C@H]1C[C@@H](OC(c1ccc(F)cc1)c1ccc(F)cc1)C2` [3 α-Bis-(4-fluorophenyl) methoxytropane hydrochloride] (33.3333 µM), which “ACTA2 mRNA fold change” value is on record?
The value was 0.094.

With `C[C@@H]1O[C@@H](O[C@H]2C[C@@H](O)[C@]3(CO)[C@H]4[C@H](O)C[C@]5(C)[C@@H](C6=CC(=O)OC6)CC[C@]5(O)[C@@H]4CC[C@]3(O)C2)[C@H](O)[C@H](O)[C@H]1O` [Ouabain] (33.3333 µM) as the compound, how does the “ACTA2 mRNA fold change” value read?
The value was 0.0189.

For `CCCCCCCCCCCCCC(=O)O[C@@H]1[C@@H](C)[C@@]2(O)[C@@H](C=C(CO)C[C@]3(O)C(=O)C(C)=C[C@@H]23)[C@@H]2C(C)(C)[C@]12OC(C)=O` [Phorbol 12-myristate 13-acetate] (27.0333 µM), which “ACTA2 mRNA fold change” value is on record?
Its value is 0.624.

`CC(C(=O)OC1CC2CCC(C1)N2C)c1ccc(Br)cc1` (configuration not stated) [PG-9 maleate] (33.3333 µM) was tested. Which “ACTA2 mRNA fold change” value did it give?
Its value is 0.404.

`CCN(CC)CCO[C@H]1CC[C@@]2(C)C(=CC[C@@H]3[C@@H]2CC[C@]2(C)C(=O)CC[C@@H]32)C1` (33.3333 µM) was tested. Which “ACTA2 mRNA fold change” value did it give?
Its value is 0.123.

Which “ACTA2 mRNA fold change” value does the source give for `CC1=NCCc2c1[nH]c1cc(O)ccc21` [Harmalol hydrochloride dihydrate] (24.4333 µM) here?
The value was 0.546.

For `Fc1cc(F)c2c(c1)[C@H]1C=CC[C@H]1C(c1cccnc1)N2` (some centres not stated) [Golgicide A] (33.3333 µM), which “ACTA2 mRNA fold change” value is on record?
The value was 0.00835.

Which “ACTA2 mRNA fold change” value does the source give for `CC1=C(O)C(=O)C=C2C1=CC=C1[C@@]2(C)CC[C@@]2(C)[C@@H]3C[C@](C)(C(=O)O)CC[C@]3(C)CC[C@]12C` [Celastrol] (3.33333 µM) here?
Its value is 0.524.

`COc1ccc2[nH]cc(C3=CCNCC3)c2c1` (33.3333 µM) was tested. Which “ACTA2 mRNA fold change” value did it give?
Its value is 3.02.

`O=C1C2CCN(CC2)C1(CO)CO` (90 µM) was tested. Which “ACTA2 mRNA fold change” value did it give?
The value was 0.152.

For `O=c1[nH]c2ccccc2n1C1CCN(CCCC(c2ccc(F)cc2)c2ccc(F)cc2)CC1` [Pimozide] (33.3333 µM), which “ACTA2 mRNA fold change” value is on record?
The value was 0.0136.

`CO[C@H]1CC[C@@H](O[C@H]2C[C@H]([C@]3(C)CC[C@]4(C[C@H](O)[C@@H](C)[C@@H]([C@@H](C)/C=C(\C)C(=O)[C@H](C)C[C@H](C)C(=O)O)O4)O3)O[C@]3(O[C@@H]([C@H]4O[C@@](O)(CO)[C@H](C)C[C@@H]4C)C[C@@H]3C)[C@@H]2C)O[C@@H]1C` [Nanchangmycin] (11.1 µM) was tested. Which “ACTA2 mRNA fold change” value did it give?
Its value is 0.0291.

Which “ACTA2 mRNA fold change” value does the source give for `CC[C@H]1CN2CCc3cc(OC)c(OC)cc3[C@@H]2C[C@@H]1C[C@H]1NCCc2cc(OC)c(OC)cc21` [Emetine] (12.0333 µM) here?
The value was 0.0996.

With `CC1=C(CC/C(C)=C/CCC2=CC[C@H](C3=CC(=O)O[C@H]3O)O[C@H]2O)C(C)(C)CCC1` [Manoalide] (40 µM) as the compound, how does the “ACTA2 mRNA fold change” value read?
The value was 0.0669.

For `O=[N+]([O-])/C=C/c1ccc2c(c1)OCO2` (3.7 µM), which “ACTA2 mRNA fold change” value is on record?
Its value is 0.905.

For `CN(C(=O)Cc1ccc(Cl)c(Cl)c1)[C@H](CN1CCCC1)c1ccccc1` [ICI-199,441 hydrochloride] (33.3333 µM), which “ACTA2 mRNA fold change” value is on record?
Its value is 0.0655.

`CCN1CCN(C(=O)Cc2ccc(Nc3ncc(F)c(Nc4ccc(C(=O)Nc5ccccc5Cl)cc4)n3)cc2)CC1` [Aurora A Inhibitor I] (33.3333 µM) was tested. Which “ACTA2 mRNA fold change” value did it give?
The value was 0.131.

`C[C@H](N)Cn1ccc2cc(F)c(Cl)cc21` [Ro 60-0175 fumarate] (33.3333 µM) was tested. Which “ACTA2 mRNA fold change” value did it give?
The value was 0.532.

For `CN[C@@H]1C[C@H]2O[C@@](C)([C@@H]1OC)n1c3ccccc3c3c4c(c5c6ccccc6n2c5c31)C(=O)NC4` [staurosporine] (35.6667 µM), which “ACTA2 mRNA fold change” value is on record?
Its value is 0.667.
